Data from PubChem BioAssay (NCATS).
Records with an inconclusive call do not appear. Where a call stands in place of a potency, no number is given. The source made the active and inactive calls. Calls come from the whole dose curve; as a rule, active = well fitted inhibition curve with a large enough effect; inconclusive = small, poorly fitted or top-dose-only effect; inactive = flat fitted curve, though single readings scatter.

Experiment: qHTS for Inhibitors of Plasmodium falciparum (7G8) proliferation (AID 504316); note: nearly all actives have a fitted effect of over 65% in size
Details: P. falciparum 7G8 in erythrocytes, SYBR Green DNA, 72 h; series mostly up to 6.7 µM
Source text: Plasmodium falciparum is a virulent malarial parasite that kills 1-2 million people worldwide each year. Malaria not only inflicts tremendous suffering and morbidity on the human population, but has dramatically influenced the course of civilization with profound sociological and economic implications (Shah, S. 2010). Transmitted by mosquitoes, the sporozoite form of the parasite enters the blood stream to infect hepatocytes, where they become merozoites that infect red blood cells (erythrocytes). Within erythrocytes, merozoites begin a […] cycle of growth and division, after which the parasite is released to infect new red blood cells. Gametocytes, which form within erythrocytes as well, circulate in the bloodstream and are ingested by the mosquito, thereby completing the life cycle (see CDC website). To profile malarial lines for differential chemical responses and to identify inhibitors of malarial growth, an assay that measures P. falciparum growth and replication within erythrocytes was employed. This assay uses a DNA binding fluorescent dye (SYBR Green) to detect parasite DNA following cell lysis. Because mature erythrocytes lack DNA, only Plasmodium-derived DNA is detected. The P. falciparum line cp250, derived from a malarial isolate from Cambodia, (Mu, J., et al. 2010) was added to the panel of lines, Dd2, HB3, 7G8 and GB4 in this study. Laboratory of Assay Development and Screening Technology [ADST] and NIH Chemical Genomics Center [NCGC] Boston University, Chemistry Department, Center for Chemical Methodology and Library Development [CMLD-BU] NIH National Institute of Allergy and Infectious Diseases [NIAID]
ADST Assay Protocol Summary: The 1536-well SYBR Green viability assay was based on the method of Bennett et al (2004) and described previously in 1536-well format (Yuan J., et al. 2009). For screening 3 ul culture medium was dispensed into 1536 well black clear bottom plates (Aurora Biotechnologies) using a Multidrop Combi (Thermo Fisher Scientific Inc.), 23 nL compounds in DMSO were added by a pin transfer (Cleveland, P.H. and Koutz, P.J, 2005) using a pin tool-based delivery system (Kalypsys), and 5 ul of erythrocytes infected with P. falciparum one of five lines (cp250, Dd2, HB3, 7G8 or GB4, 0.3% parasitemia, 2.5% hematocrit final concentration) were added. The plates were incubated at 37C in a humidified incubator in 5% CO2 for 72 h, and 2 ul lysis buffer (20 mM Tris HCl, 10 mM EDTA, 0.16% saponin, 1.6% triton X, 10X SYBR Green I (supplied as 10,000X final concentration by Invitrogen) was added to each well. The plates were mixed for 25 sec with gentle shaking and incubated overnight at room temperature in the dark. The following morning, fluorescence intensity at 485(14) nm excitation and 535(25) nm emission wavelengths was measured on an EnVision (Perkin Elmer) plate reader. Plate reads were normalized relative to the control inhibitor (0.29 uM artemisinin) and vehicle (DMSO) wells present on each plate and then corrected by an algorithm using vehicle-only control plates at the beginning and end of the compound plate stack. References Shah, S. (2010). The Fever: how malaria has ruled humankind for 500,000 years. New York, Sarah Crichton Books. CDC web site, http://www.cdc.gov/malaria/about/biology/index.html Mu, J., Myers, R.A., Jiang, H., Liu, S., Ricklefs, S., Waisberg, M., Chotivanich, K., Wilairatana, P., Krudsood, S., White, N.J., et Plasmodium falciparum genome-wide scans for positive selection, recombination hot spots and resistance to antimalarial drugs Nature Genetics 2010, 42, pp 268-271 Bennett TN, Paguio, M., Gligorijevic, B., Seudieu, C., Kosar, A. D., Davidson, E., and Roepe, P. D. Novel, rapid, and inexpensive cell-based quantification of antimalarial drug efficacy Antimicrobial Agents Chemother. 2004, 48(5): pp 1807-10 Yuan J, Johnson RL, Huang RL, Wichterman J, Jiang HY, Hayton K, Fidock DA, Wellems TE, Inglese J, Austin CP, Su XZ. […]
Potency is the fitted concentration of half-maximal effect.

| SMILES | Potency |
| --- | --- |
| c1ccc(-c2nc(-c3cccc4ccccc34)c(Nc3ccc4ccccc4c3)o2)cc1 | 1510 nM (active) |
| CCOC(=O)CCCNC(=O)N1CCc2nc(-c3ccc(OC)cc3C)c3c(c2C1)CO[C@@H](c1ccccc1)C3 | 1690 nM (active) |
| COC(=O)C1=C(C(=O)OC)[C@@H]2N(Cc3ccccc3)c3ccccc3[C@@]23C[C@@H](C(=O)OC)N(S(=O)(=O)c2ccc(C(F)(F)F)cc2)C3=N1 | 478 nM (active) |
| CCCC[C@]12Cc3cc(OC)c(OC)cc3[C@H](O1)C1=C(O2)C(=O)c2ccccc2C1=O | 1510 nM (active) |
| O=C1C=CC2(OCCCO2)C(Br)=C1CO | inactive |
| COC(=O)C1=C(C(=O)OC)[C@@H]2Nc3ccccc3[C@@]23C[C@@H](C(=O)OC)N(C(=O)c2ccco2)C3=N1 | inactive |
| COC(=O)C1=C(C)N(CCc2cc(OC)c(OC)c(OC)c2)C(=O)N[C@H]1c1ccccc1 | inactive |
| CC#CCN1c2ccccc2[C@]23C[C@@H](C(=O)OC)N(C(C)=O)C2=NC(C(=O)OC)=C(C(=O)OC)[C@H]13 | inactive |
| C=C[C@@]1(C)CC[C@H](O)[C@H]2C(=O)CCC[C@H]21 | inactive |
| COC/C=C/C1=CC2=CC(=O)C(C)(OC(=O)c3cnc4ccccc4n3)C(=O)C2=CN1CCCCO (stereo not given) | inactive |
| COC(=O)C1=C(C(=O)OC)[C@@H]2Nc3ccccc3[C@@]23C[C@@H](C(=O)OC)N(S(=O)(=O)c2c(C)noc2C)C3=N1 | inactive |
| CCN1C(=O)N[C@H](c2ccc(Br)cc2)C(C(=O)OC)=C1C | inactive |
| CC1(C)O[C@@H]2[C@@H](O1)C(c1ccccc1)(c1ccccc1)OP(=O)(O)OC2(c1ccccc1)c1ccccc1 | inactive |
| CCCCC1=CC2=CC(=O)C(C)(OC(=O)CC)C(=O)C2=CN1Cc1ccccc1 (stereo not given) | inactive |
| CCC(=O)N1C2=C(c3ccccc3[C@@H]1CC(=O)Nc1ccc3ccccc3c1)[C@@H]1C(=O)N(c3ccccc3)C(=O)[C@@H]1[C@H](C)C2 | 1900 nM (active) |
| COC(=O)C1=C(C(=O)OC)[C@@H]2Nc3ccccc3[C@@]23C[C@@H](C(=O)OC)N(C(=O)c2cc(C)oc2C)C3=N1 | 1690 nM (active) |
| CC1(OC(=O)C2CCCC2)C(=O)C=C2C=C(c3ccsc3)N(c3ccc(CO)cc3)C=C2C1=O (stereo not given) | inactive |
| C=CC1=C2C=C(C3CC3)N(C3CC3)C=C2C(=O)C(C)(OC(=O)c2ccco2)C1=O (stereo not given) | inactive |
| C=CCN1c2ccccc2[C@]23C[C@@H](C(=O)OC)N(C(=O)COCc4ccccc4)C2=NC(C(=O)OC)=C(C(=O)OC)[C@H]13 | inactive |
| COC(=O)CCCC1=CC2=CC(=O)C(C)(OC(=O)CCc3ccccc3)C(=O)C2=CO1 (stereo not given) | inactive |

| SMILES | Potency |
| --- | --- |
| CCCCC1=CC2=CC(=O)C(C)(OC(=O)CC)C(=O)C2=CN1CCCCO (stereo not given) | inactive |
| CCOC(=O)CN1C(=O)N[C@@H](CCc2ccccc2)C(C(=O)OC)=C1C | inactive |
| COc1cccc([C@@H]2Oc3ccc(Br)cc3[C@H](O)[C@@H]2O)c1 | inactive |
| COC(=O)CCCC1=CC2=CC(=O)C(C)(OC(=O)c3cccs3)C(=O)C2=CN1Cc1ccccc1 (stereo not given) | inactive |
| CCOC(=O)CN1C(=O)N[C@@H](CCc2ccccc2)[C@H](C(C)=O)[C@H]1C | inactive |
| COC(=O)N1C2CC(=O)O[C@@H]3c4cc5c(cc4[C@]1(C)[C@@]3(Br)c1ccccc12)OCO5 | 1690 nM (active) |
| COC(=O)CCCC1=CC2=C(c3ccccc3)C(=O)C(C)(OC(=O)C3CCCC3)C(=O)C2=CN1CCc1c[nH]c2ccccc12 (stereo not given) | inactive |
| COC/C=C/C1=CC2=CC(=O)C(C)(OC(=O)c3cnc4ccccc4n3)C(=O)C2=CN1CCOC (stereo not given) | inactive |
| C=CCN1c2ccccc2[C@]23C[C@@H](C(=O)OC)N(C(C)=O)C2=NC(C(=O)OC)=C(C(=O)OC)[C@H]13 | inactive |
| CCN1C(=O)N(S(=O)(=O)c2ccc(C)cc2)[C@@H](c2ccccc2)C(C(=O)OC)=C1C | inactive |
| COCCN1C(=O)N[C@@H](c2cccc(F)c2)C(C(=O)OC)=C1C | inactive |
| CCOC(=O)CN1C(=O)N[C@@H](c2cccc(C(F)(F)F)c2)[C@@H](C(=O)OC)[C@H]1C | inactive |
| COC(=O)C1=C(C(=O)OC)[C@@H]2N(C)c3ccccc3[C@@]23C[C@@H](CO)N(C(=O)c2cc(C)oc2C)C3=N1 | inactive |
| COC(=O)C1=C(C(=O)OC)[C@@H]2Nc3ccccc3[C@@]23C[C@@H](C(=O)OC)N=C3N1 | inactive |
| CCN1C(=O)N[C@@H](c2cccc(C(F)(F)F)c2)C(C(=O)OC)=C1C | inactive |
| COc1ccc(-c2nc3c(c4c2C[C@H](c2ccccc2)OC4)CN(S(=O)(=O)c2ccc(C#N)cc2)CC3)c(C)c1 | 1510 nM (active) |
| CCCCC1=CC2=C(c3ccco3)C(=O)C(C)(OC(=O)c3ccc(OC)cc3)C(=O)C2=CN1C1CCCC1 (stereo not given) | inactive |
| CCN(CC)CCCN1C=C2C(=O)C(C)(OC(=O)CCC(=O)OC)C(=O)C(Br)=C2C=C1c1ccc(OC)cc1 (stereo not given) | inactive |
| CC[C@@H](C)CN1C(=O)N[C@@H](c2ccccc2)C(C(C)=O)=C1C | inactive |
| CCCCS(=O)(=O)N1C2=NC(C(=O)OC)=C(C(=O)OC)[C@@H]3N(Cc4ccccc4)c4ccccc4[C@]23C[C@H]1C(=O)OC | 1510 nM (active) |
